Hits are enriched below; roughly 11% of the tested compounds scored in any of these assays.
HPGD inh – blocks human HPGD enzyme activity; P15428; purified HPGD, NADH fluorescence kinetic, PGE2 substrate; AID 894; 150,000 tested, 4.3% active; Potency, µM, for the others: at the highest dose activity change, negative = inhibition, most hits filed as inhibitors; active = well fitted inhibition curve with a large enough effect, not every such curve was filed as active; inconclusive = small, poorly fitted or top-dose-only effect, or another doubt; inactive = no such curve, though single readings can be large or run the other way; note: potency is the fitted concentration of half-maximal effect; % is set by controls: 0 for no effect and ±100 for the full control effect
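20 nM HPGD preincubated 15 min at room temperature with compound in 50 mM Tris-HCl pH 8, 0.01% Tween 20. Started with 1 mM NAD+ and 30 uM prostaglandin E2; NADH fluorescence (360/450 nm) read 5 times over 30-s intervals, last minus first.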
HTT cytoprotect – cytoprotection in Huntington HTT-Q103 PC12 cell model; Potency, µM (titrated, usually from 56.4 µM), inactives show cytoprotection (ATP increase), actives largely listed as activators; PC12 HTT-Q103 induced, cytoprotection, ATP luminescence, 40 h; 230,000 tested, 0.14% active; note: potency is the fitted concentration of half-maximal effect; % of control where 0% means no effect; nearly all actives have a fitted effect of over 45% in size
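Cells were plated at 1500 per well in phenol red-free DMEM with 5% equine and 5% calf serum. Tebufenozide (100 nM final) and compounds were added, then ATPlite reagent, and luminescence was read.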
HTT aggregate – inhibitors of mutant huntingtin aggregate formation in PC12 cells | PC12 HttQ103-GFP aggregates, Acumen cytometry, 40 h | 220,000 tested, 1.1% active | Potency, µM (series often up to 46.1 µM), for inactives: top-dose activity change, negative = inhibition, actives largely listed as inhibitors; note: potency is the fitted concentration of half-maximal effect; % is set by controls: 0 for no effect and ±100 for the full control effect; nearly all actives have a fitted effect of over 60% in size
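PC12 cells stably carrying ecdysone-inducible HTT exon 1 Q103–GFP were induced with tebufenozide (100 nM final) and treated with library compounds in titration. GFP aggregates in lysates were counted by laser scanning cytometry.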
ALDH1A1 inh – blocks purified human ALDH1A1 activity; P00352; Purified ALDH1A1, NADH fluorescence, propionaldehyde substrate; Potency, µM (top dose mostly 75.3 µM), inactives show at the highest dose activity, negative = inhibition, usual class: inhibitors; 220,000 tested, 7.3% active; active = well fitted inhibition curve with a large enough effect, not every such curve was filed as active; inconclusive = small, poorly fitted or top-dose-only effect, or another doubt; inactive = no such curve, though single readings can be large or run the other way;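 note: potency is the fitted concentration of half-maximal effect; plate controls were no enzyme wells and a reference inhibitor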
CBFb RUNX1 block – CBF-beta/RUNX1 interaction disruption; Q01196+Q13951; AlphaScreen CBFb-His/RUNX1-biotin binding, biochemical; Potency, µM (top dose mostly 59.8 µM), inactives show top-dose activity, negative = inhibition, hits mostly inhibitors; 230,000 tested, under 10 active; AID 1477; note: % of control where 0% means no effect
Target sequence (Q01196 whole entry, looked up): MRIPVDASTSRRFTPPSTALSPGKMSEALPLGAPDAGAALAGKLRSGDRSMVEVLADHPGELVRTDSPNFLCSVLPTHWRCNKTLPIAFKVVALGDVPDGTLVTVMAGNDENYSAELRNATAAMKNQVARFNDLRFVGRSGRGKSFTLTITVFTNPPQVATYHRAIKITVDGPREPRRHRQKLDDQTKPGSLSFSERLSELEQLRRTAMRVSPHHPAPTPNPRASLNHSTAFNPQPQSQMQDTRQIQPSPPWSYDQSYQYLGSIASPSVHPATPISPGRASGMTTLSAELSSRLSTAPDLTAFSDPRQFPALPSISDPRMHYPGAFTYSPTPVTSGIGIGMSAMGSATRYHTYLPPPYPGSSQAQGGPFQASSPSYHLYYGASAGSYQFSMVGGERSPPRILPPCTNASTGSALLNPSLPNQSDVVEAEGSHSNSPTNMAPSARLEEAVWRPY
Target sequence (Q13951 whole entry, looked up): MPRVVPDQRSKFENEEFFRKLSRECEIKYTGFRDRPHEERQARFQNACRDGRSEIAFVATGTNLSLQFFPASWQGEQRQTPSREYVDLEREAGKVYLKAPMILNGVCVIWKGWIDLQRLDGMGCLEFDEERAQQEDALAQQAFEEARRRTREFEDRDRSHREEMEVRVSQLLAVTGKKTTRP
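Inhibition was taken as any reduction in AlphaScreen signal from the CBF-beta–RUNX1 pair (His and biotin tags, 30 nM each), measured after compound (15 min) and bead (90 min) incubations at room temperature.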
PNC assembly inh – blocks assembly of the perinucleolar compartment; AID 2417; activity change (PNC), negative = inhibition, % at 10 µM; 140,000 tested, 3.1% active; PC3M PTB-GFP, PNC prevalence imaging, 16 h; stronger effect = lower value;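 active = readout at or below -70, meaning at least 70% loss of cells showing the perinucleolar compartment, a nuclear body marking cancer cells; inconclusive = readout between -30 and a set limit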;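 note: plate controls were DMSO wells for no effect and camptothecin positive control wells for full effect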
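Compounds are pinned in duplicate onto adhered PC3M cells stably expressing GFP-tagged PTB and incubated 16 h at 37 C. Cells are then fixed, nuclei stained with Hoechst, and PNC-positive cells counted.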
Starred values were filed as active, the others as inactive; ? = inconclusive; nt = no result shown; ! = not active in a repeat; [ ] = remark or other dose. Unless noted, calls come from the whole dose curve; as a rule, active = well fitted curve in the direction sought with a large enough effect; inconclusive = small, poorly fitted or top-dose-only effect, or another doubt; inactive = no such curve, though single readings can be large; an effect the other way counts as inactive or inconclusive.

SMILES | HPGD inh | HTT cytoprotect | HTT aggregate | ALDH1A1 inh | CBFb RUNX1 block | PNC assembly inh
CCSc1nnc([C@@H](N)Cc2ccccc2)o1 | -9.3% | 0.9% | 5.5% | 15µM* | 4.6% | ?
CCOC(=O)c1c(C)n(CCN2CCN(C)CC2)c2ccc(OC)cc12 | -4.6% | -26.7% | 7.7% | -2.5% | -2.1% | 52.1
CC1COC2=C1C(=O)C(=O)c1c2ccc2c1CCCC2(C)C (configuration not stated) | 20µM* | nt | nt | 22.4µM* | nt | nt
O=C(/C=C/c1ccc2c(c1)OCO2)c1c(O)n(CCC2=CCCCC2)c(=O)[nH]c1=O | -19.2% | 30.4%[10 µM] | 21.6% | 31.6µM* | 17.5% | 44.1
COC(=O)CSc1n[nH]c(=S)s1 | 39.8µM* | nt | 8.9% | 11.2µM* | -1.9% | 17.2
CCC(C)N1C(=O)/C(=C\c2cc3c4c(c2)CCCN4CCC3)C(=O)NC1=S (configuration not stated) | 22.4µM* | nt | -30.9% | 0.316µM* | -15.4% | 10.7
c1ccc(-c2ccccc2)cc1 | -12.9% | 27.8% | nt | ? | 1.2%[21.7 µM] | nt
C[C@H]1COC2=C1C(=O)C(=O)c1c2ccc2c1CCCC2(C)C | nt | -2.6%[10 µM] | 17.2%[9.22 µM] | 12.6µM* | ? | nt
CCCSC(=O)Cl | -7.7% | -5.9% | nt | -21.0% | 28.8%[21.7 µM] | nt
CCCCC/C=C\C/C=C\C/C=C\C/C=C\CCCC(=O)NCc1ccoc1 | -26.3% | 27.2% | nt | 17.8µM* | ? | nt
Cc1ccc2c(c1)N(CCC(=O)N1CCC3(CC1)OCCO3)C(=O)CO2 | -13.1% | 40.1%[10 µM] | -13.8% | 10µM* | -4.7% | 3.9
O=C(C[C@H](c1ccccc1)c1c(O)c2ccccc2oc1=O)c1ccccc1 | -4.6% | 14.3%[10 µM] | nt | 1.6%[13.5 µM] | nt | nt
CCC1CN2CCC1CC2C(Oc1cc2ccccc2c2ccccc12)c1ccnc2ccc(O)cc12 (configuration not stated) | nt | -14.4%[10 µM] | nt | -3.0%[13.5 µM] | -1.0%[13.1 µM] | nt
O=C1NC(=O)N(c2ccccc2F)C(=O)/C1=C/c1ccc(Oc2ccc([N+](=O)[O-])cn2)cc1 | nt | -17.0% | 2.7% | ? | -12.6% | nt
C=CCN1C(=O)/C(=C/c2cc(C)n(-c3cccnc3)c2C)C(=O)NC1=S | 10µM* | -7.0%[10 µM] | 7.5% | ? | -8.6% | 39.1
O=C(O)C1(c2ccc(Cl)cc2)CCC1 | -5.6% | 26.8% | -7.5% | 0.7% | 4.5% | -80.9*
COc1ccc(P2(=O)Nc3ccccc3N2)cc1 | 25.1µM* | -63.5% | 21.0% | 23.9% | -4.0% | 24.8
C[C@]12C/C(=C/O)C(=O)C[C@@H]1CC[C@@H]1[C@@H]2CC[C@@]2(C)[C@H]1CC[C@]2(C)O | -6.2% | -0.7% | 10.2% | 0.0708µM* | -1.1%[21.7 µM] | nt
O=C1NC(=O)N(Cc2ccccc2)C(=O)/C1=C/c1cnc(-c2ccccc2)nc1 | nt | -11.7% | 10.0% | 14.1% | -4.7% | nt
CN1C(=O)/C(=C\c2ccc(N3CCCCCC3)cc2)C(=O)NC1=S | nt | 2.0%[10 µM] | -6.3%[9.22 µM] | 0.0708µM* | 8.4% | nt
c1csc(CN2CCC3(CCNCC3)CC2)n1 | -7.7% | 16.8% | nt | 3.2% | nt | nt
C[C@@H]1O[C@@H](O[C@H]2CC[C@]3(C=O)C4CC[C@]5(C)[C@@H](C6=CC(=O)OC6)CC[C@]5(O)[C@@H]4CC[C@]3(O)C2)[C@H](O)[C@H](O)[C@H]1O (some centres not stated) | -1.5% | -11.4% | nt | 3.2% | 0.9% | nt
C=CCSc1nnc(NC(=O)c2ccc(Cl)nc2)s1 | 28.2µM* | -26.7% | -14.9% | ? | 0.4% | -23.6
CCCN1CCc2cccc3c2[C@@H]1Cc1ccc(O)c(O)c1-3 | nt | 5.7%[1.9 µM] | nt | nt | nt | nt
CCCN1[C@@H]2C[C@@H](O)CC[C@@H]2C[C@H]1C(=O)OC | -8.7% | -20.8% | nt | -5.8% | 7.3% | nt
SMILES | HPGD inh | HTT cytoprotect | HTT aggregate | ALDH1A1 inh | CBFb RUNX1 block | PNC assembly inh
COc1ccc(N2C(=O)NC(=O)/C(=C/c3cccc(OC(=O)c4cccs4)c3)C2=O)cc1Cl | 31.6µM* | nt | 9.5% | ? | 2.4% | ?
CCCCC/C=C\C/C=C\C/C=C\C/C=C\CCCC(=O)N(Cc1ccc(O)c(Cl)c1)Cc1ccc(O)c(Cl)c1 | -3.1% | -35.1% | nt | 3.55µM* | 9.7% | nt
CCCCN1CCC(O)(c2ccccc2)C(C(=O)c2ccccc2)C1 (configuration not stated) | -22.3% | -0.7%[10 µM] | 13.7% | 0.112µM* | 1.2% | 34.1
Cc1ccc(/C=C2\C(=O)NC(=O)N(CCc3ccc(F)cc3)C2=O)s1 | nt | -24.3% | 4.7% | 1.58µM* | 2.9% | nt
O=C(c1cc(-c2cccnc2)nc2ccccc12)N1CCC2(CC1)OCCO2 | -7.8% | -8.0%[0.074 µM] | -8.8% | ? | ? | 21.2
CC(=O)Oc1ccc(Cl)c2cccnc12 | -7.0% | nt | nt | 5.7% | 1.3% | nt
CN1CCC(O)(c2ccc(F)cc2)C(C(=O)c2ccc(F)cc2)C1 (configuration not stated) | nt | ? | 8.2% | nt | nt | nt
O=C1NC(=O)N(c2cccc(F)c2)C(=O)/C1=C/c1ccc(N2CCOCC2)cc1 | nt | -11.7%[10 µM] | -17.0%[9.22 µM] | 5.01µM* | 1.9% | nt
NCC(CC(=O)O)c1ccc(Cl)s1 (configuration not stated) | nt | 3.4% | nt | -3.2% | -1.0% | nt
CCOC(=O)C1CCN(/C=C2/C(=O)NC(=O)N(Cc3ccco3)C2=O)CC1 | -14.2% | 5.3% | -3.3% | 3.55µM* | ? | ?
CC(=O)Oc1c2c(c(CC=C(C)C)c3c1C(=O)C1=CC4CC5C(C)(C)OC(C/C=C(\C)C(=O)O)(C4=O)[C@]15O3)OC(C)(CCC=C(C)C)C=C2 (some centres not stated) | 28.2µM* | nt | nt | ? | nt | nt
Cc1ccc(N)c(C(=O)c2ccc(Br)cc2)c1 | nt | -25.0% | 7.08µM* | 15.1% | -3.2% | nt
COc1ccc2c3c1O[C@@H]1C(=O)CC[C@@]4(O)[C@@H](C2)N(CC2CC2)CC[C@]314 | nt | 13.1%[1.9 µM] | nt | nt | nt | nt
CCCCC1C(=O)NC(=S)NC1=O | 12.6µM* | 13.8%[10 µM] | -5.4% | 31.6µM* | 0.5% | -14.6
Cn1c(=O)n(CC(=O)N2CCC3(CC2)OCCO3)c(=O)c2ccccc21 | -19.0% | 19.4%[1.9 µM] | -1.0% | -4.6% | 0.4% | 59.8
Cc1ccc(OCC(=O)N2CCN(Cc3cccnc3)CC2)cc1 | nt | -18.9% | 9.4% | ? | 7.2% | nt
Cc1ccc2c(c1)CC1(CN2C)C(=O)NC(=O)N(C(C)C)C1=O (configuration not stated) | nt | -16.5%[0.074 µM] | 8.8% | ? | 0.8% | 19.9
Cc1ccc(-n2c(C)cc(/C=C3/C(=O)NC(=O)N(Cc4ccco4)C3=O)c2C)cc1 | ? | -6.6%[10 µM] | 12.1% | 14.1µM* | ? | 13.1
C=C1CCC(O)C/C1=C\C=C1/CCCC2(C)C1CCC2C(C)CCCC(C)C (configuration not stated) | -5.4% | -3.5%[1.9 µM] | nt | ? | -3.5%[21.7 µM] | nt
Nc1nc(O)c(-c2ccccc2)o1 | nt | 6.9% | 3.2% | nt | nt | nt
CCCCC/C=C\C/C=C\C/C=C\C/C=C\CCCC(=O)NCC(=O)O | 28.2µM*! | -22.7% | -4.5%[4.2 µM] | 4.6% | ? | nt
